Experimental data taken from the supplement of paper PMC6555819.

Tests used:
Assay in all cases: PBM binding z-score (relative to random genomic background probes); higher = stronger binding; sequences stand for … in GC…GCGATTGACAGCGTAGAATGAAGG
[1] = system: PPARg:RXRa DBDmut IVT, anti-RXR (DBD mutation: RXRa K156A/R161A, NR concentration 270 nM, RXRa partner concentration 90 nM)
Outline: (§1)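 Probes were double-stranded and carried 34-nt variable regions with direct-repeat seeds, single-nucleotide variants, half-site ablations and random human genomic background sequences, printed on custom Agilent 4×180K protein-binding microarrays. Arrays were incubated 1 h with ligand-free nuclear receptor dimers in PBS pH 7.4, 2% milk, 0.02% Triton X-100, 1 mM DTT, 0.2 mg/mL BSA and 0.4 mg/ml salmon testes DNA. Antibodies against each partner (one per run) detected binding, and scanned fluorescence was regression-normalized. Binding z-scores use the random background probes as reference.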

[2] = system: PPARg:RXRa IVT, anti-PPARg (NR concentration 270 nM, RXRa partner concentration 90 nM)
Outline: as §1

[3] = system: PPARg DBDmut:RXRa IVT, anti-PPARg (DBD mutation: PPARg1 K132A/R137A, NR concentration 270 nM, RXRa partner concentration 90 nM)
Outline: as §1

[4] = system: PPARg DBDmut IVT, anti-PPARg (DBD mutation: PPARg1 K132A/R137A, NR concentration 270 nM)
Outline: as §1

[5] = system: PPARg homodimer (NR concentration 180 nM)
Outline: as §1

[6] = system: PXR:RXRa (NR concentration 270 nM, RXRa partner concentration 90 nM)
Outline: as §1

[7] = system: PXR homodimer (NR concentration 270 nM)
Outline: as §1

[8] = system: RARa:RXR (NR concentration 270 nM, RXRa partner concentration 90 nM)
Outline: as §1

[9] = system: RARa homodimer (NR concentration 270 nM)
Outline: as §1

[10] = system: RARb:RXRa (NR concentration 270 nM, RXRa partner concentration 90 nM)
Outline: as §1

Sequence | PBM binding z-score [1] | PBM binding z-score [2] | PBM binding z-score [3] | PBM binding z-score [4] | PBM binding z-score [5] | PBM binding z-score [6] | PBM binding z-score [7] | PBM binding z-score [8] | PBM binding z-score [9] | PBM binding z-score [10]
GCGACTGGGGCATCAGCAGGTTACCATTACTTAA | 3.98 | 3.38 | -0.628 | -0.712 | 0.00295 | -0.132 | -0.395 | 0.221 | -0.0866 | 0.832
GGAACGAGGCCAAAGTTGATAGCATCTGTCGACG | 2.57 | 2.98 | -0.146 | -0.0906 | 0.104 | 0.113 | -0.124 | 0.441 | -0.395 | 1.33
ATTTGTAGGTTAGCTGGGGTCATTCAGACTAGGC | 5.34 | 5.05 | 2.63 | 3.11 | 4.33 | 6.6 | 4.49 | 5.99 | 2.49 | 3.52
TCTTGTAGGTCAAGCAGGTTAAGAAAGCCTGAGT | 7.24 | 8.12 | 1.76 | 1.83 | 1.66 | 3.63 | 0.673 | 3.68 | 0.596 | 4.34
CCGACTGGGGCAGAAAGGTTGCCATACCATCCGG | 1.37 | 1.17 | -1.21 | -1.54 | -0.128 | -0.241 | -0.699 | -0.0627 | -0.964 | 0.6
ATGTCTAGGTAAAGATAGTTCAGTGAATGCAAAT | 1.16 | 1.51 | 0.413 | 1.23 | 0.188 | 0.798 | 0.588 | 0.428 | 0.724 | 0.63
CCTCGGAGGACTACAGGAGGTCAGAGCTGCCAGA | -0.516 | -0.34 | -1.03 | -2.28 | 0.985 | 2.04 | 0.121 | 2.24 | -0.496 | 1.93
TAGCCTAGGTCAGATGGGGCCAGTATACGCTATA | 1.03 | 1.7 | -0.854 | -0.361 | 0.556 | 3.45 | -0.272 | 1.24 | -0.56 | 3.42
CCTTACGGGGCACTCCAGGTTATAGCATCGGAGT | 0.818 | 0.578 | -0.912 | -1.1 | 0.148 | 0.683 | -0.195 | 0.828 | -0.55 | 1.05
TCCGACAGGTGAAGGTAACTCAGGTACGCAGTCG | 1.51 | 1.05 | -0.595 | -0.742 | -0.0885 | 0.293 | -0.308 | 0.63 | -0.702 | 0.858
AGAATGAGGTTACCAAAGATCAGGAAAACGCTTG | 4.01 | 3.35 | 0.931 | 0.626 | 0.925 | 1.57 | -0.0296 | 2.1 | 0.339 | 1.95
TAGCCTACGTCAGATCGGGCCAGTATACGCTATA | -1.07 | -0.466 | -1.21 | 0.256 | -1.51 | -0.718 | -1.22 | -0.618 | -1.02 | -0.507
TGAATGAGGTTATAAGATAAGGGAACGTTGCAAA | 0.589 | 1.42 | 1.45 | 0.957 | 0.436 | 0.669 | 0.0149 | 1.32 | -0.0101 | 1.04
ACTATTAGTTGAGACGAGGGCATCCGATAGGTTG | 0.0561 | -0.111 | 1.09 | 0.274 | -0.612 | 1.7 | 0.926 | 0.817 | 0.577 | 0.742
CGTCCAACGTCAGAGAGGTCAGTGAATGCCGAGT | 0.129 | 0.706 | -0.788 | -0.969 | 1.24 | 2.74 | 0.717 | 2.53 | 0.224 | 2.92
AAAACGAGGGCAATGAGTTGATAGCACGGGTGGC | 5.04 | 3.79 | 1.2 | 0.681 | 0.0756 | 1.86 | 4.72 | 0.593 | -0.42 | 2.18
CCGACTGCGGCATAAGGTTACCATAAGCCAGCCC | -0.303 | -0.677 | -0.568 | -0.753 | 0.108 | 0.121 | -0.316 | 0.892 | 0.0382 | 0.791
CGAACTAGGTCATGGACAGGACAGTGAATAGTAA | 8.1 | 8.31 | 3.01 | 0.998 | 1.68 | 1.65 | -0.17 | 2.55 | 0.249 | 3.88
AGTACAGGGTCACTAGGCCAGAGTAGGTACGAAT | 3.37 | 5.52 | 0.92 | 0.785 | 2.13 | 3.07 | 0.0901 | 4.21 | 0.585 | 4.23
TCATATACGTAAATGCTAGGTGAAAGTCCGATCT | 2.16 | 0.926 | 0.89 | 1.72 | 0.664 | 0.565 | 0.25 | 0.743 | 0.987 | 0.357
AGAATGCGGTTATTAAGATCAGGGAATTGCGGTC | -0.161 | 0.143 | -0.136 | -0.574 | -0.18 | -0.396 | 0.0419 | -0.457 | 0.329 | -0.0684
CCTCGGAGGACAGAAGATCAGAGCTGTCCGCTTT | -0.304 | -0.633 | -2.13 | -1.48 | -0.0483 | -0.636 | -0.786 | -0.512 | -0.276 | 0.386
AAAATGAGGTTATTAAGATCAGGGAATTGCGGTC | 3.99 | 3.21 | 0.794 | 0.452 | 0.921 | 1.23 | 0.722 | 1.41 | 0.567 | 1.51
TGTCAAAGTTCGAAGGTAACGTAAGTATCCACAC | -0.516 | 2.26 | 1.29 | 0.86 | 0.387 | 1.64 | 0.292 | 2.13 | 0.23 | 2.34
